“And” between values parts separate entries of the source, which are not always exact repeats. Equal entries are not always repeated. The panel holds about 79,000 compounds, 15% with a hit somewhere; the sample as a whole holds those more often. Unmarked numbers belong to inactive results. The source made the active and inactive calls. Rule as the data show it: active = growth inhibition above about 70%; inactive = the rest.
Legend:
[1] = NCI Yeast Anticancer Drug Screen. Data for the rad50 strain (AID 155);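 also: 0% = growth of vehicle-only cultures of the same strain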; conditions: S. cerevisiae rad50 strain growth inhibition; at 50.0 µM; hits give high values
Outline: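 Growth of the mutant yeast was measured after compound exposure and referenced to vehicle-treated cultures.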

[2] = NCI Yeast Anticancer Drug Screen. Data for the mec2-1 strain (AID 157); conditions: S. cerevisiae mec2-1 strain, at 50.0 µM, hits give high values
Outline: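 Readout is yeast growth inhibition, normalised to vehicle-treated controls, in the mec2-1 strain exposed to compound.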

[3] = NCI Yeast Anticancer Drug Screen. Data for the sgs1 mgt1 strain (AID 161);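 also: 0% = growth of cultures given vehicle only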; conditions: S. cerevisiae sgs1 mgt1 strain, at 50.0 µM, hits give high values
Outline: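 Yeast cells carrying a defined DNA-repair defect were exposed to test compounds. Growth inhibition was measured relative to vehicle-treated controls.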

[4] = NCI Yeast Anticancer Drug Screen. Data for the cln2 rad14 strain (AID 165);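 also: 0% = growth equal to vehicle treated cultures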; conditions: S. cerevisiae cln2 rad14 strain, at 50.0 µM, hits give high values
Outline: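 Relative to vehicle controls, growth inhibition of compound-treated cln2 rad14 yeast was recorded.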

[5] = NCI Yeast Anticancer Drug Screen. Data for the bub3 strain (AID 167); conditions: S. cerevisiae bub3 mutant strain, at 50.0 µM, hits give high values
Outline: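 Whole-cell yeast assay. The mutant strain was incubated with compounds, and growth inhibition was determined by comparison with vehicle-treated cells.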

[6] = NCI Yeast Anticancer Drug Screen. Data for the mlh1 rad18 strain (AID 175); conditions: S. cerevisiae mlh1 rad18 strain growth inhibition; at 50.0 µM; hits give high values
Outline: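 Test agents were incubated with a yeast strain of defined genotype (DNA damage repair defect). Inhibition of growth was derived by comparison with vehicle-exposed cultures.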

| SMILES | growth inhibition [1] | growth inhibition [2] | growth inhibition [3] | growth inhibition [4] | growth inhibition [5] | growth inhibition [6] |
| --- | --- | --- | --- | --- | --- | --- |
| CCOC(=O)/C(=C\c1ccc(C(F)(F)F)cc1)[Se]c1ccccc1 | 26.6% | -34.1% | 9.35% | 13.8% | -2.5% | -0.3% |
| Cc1csc(N/C(=N/[N+](=O)[O-])N(C)C)n1 | -35.5% | 0.65% | -9.15% | -10.8% | 2.1% | -3.7% |
| O=NN1CCOCC1 | -36.5% | 11.1% | 14.8% | -15.7% | -1.6% | 31.1% |
| O=P1(O)NP(=O)(O)NP(=O)(O)NP(=O)(O)N1 | -9.45% | 2.9% | -9.8% | -5.45% | -18.1% | -3.95% |
| COc1ccccc1NC1=NCC(C)S1 (stereo not given) | -10.2% | -15.2% | -52% | 24.4% | -14.4% | -2.1% |
| CC(=N\O)/C(C)=N/O.CC(=N\O)/C(C)=N/O.[Ni] | -5.1% | 3.6% | -7.35% | 0.95% | 5.4% | -10.9% |
| COc1cc([C@@H]2c3cc4c(c(O)c3C[C@H]3COC(=O)[C@@H]32)OCO4)cc(OC)c1O | 17.8% | -13.9% | 14.2% | 9.4% | 7.2% | -14.7% |
| CCN1CCCc2cc3c(C(F)(F)F)cc(=O)oc3cc21 | -6.3% | -12.4% | -10% | -4.05% | -6.45% | -11.8% |
| O=C1C(=O)c2ccccc2-c2ccccc21 | 36.6% and 34.6% | 31.1% and 18.2% | 32.8% and 25.5% | -6.65% and -35.9% | 25.9% and 30.6% | 5.35% and 9.6% |
| O=[N+]([O-])c1ccc([As](=O)(O)c2cccc([N+](=O)[O-])c2)cc1 | 0.8% | 1.3% | 0.65% | -28.9% | 38.9% | 7.4% |
| c1ccc2c(c1)ccc1[s+]cccc12 | 69.4% | 23.2% | 35.7% | 25.4% | 16.1% | 76% (active) |
| CCN1C(=O)C(=Cc2ccc(-c3ccccc3)cc2)C(=O)N(CC)C1=S | 32.4% | -5.5% | 23.1% | 16.9% | 15.4% | 20.4% |
| C=CCC1(CC=C)C(=O)N(C)C(=O)N(C)C1=O | 7.25% | 13.7% | -6.75% | 8.45% | 5.2% | -6.95% |
| [C-]#[O+].[C-]#[O+].[C-]#[O+].[C-]#[O+].[W].c1ccc([PH+](CC[PH+](c2ccccc2)c2ccccc2)c2ccccc2)cc1 | -2.9% | 5.2% | -10.4% | -8% | -7.5% | 8.95% |
| C#CCC1(OC(N)=O)CCCCC1 | 19.2% | 14.8% | -1.35% | -38.2% | 3.65% | -16.6% |
| C=CCC1(OC(C)=O)CCC2C3CCC4CC=CCC4(C)C3CCC21C (stereo not given) | -9.9% | 4.5% | -8.85% | -51.4% | 1% | -9.4% |
| C[N+](C)(C)CC1CCCCCCCCCCC1=O (stereo not given) | -4.85% | -10.4% | -25.2% | 7.75% | -16.4% | -9.75% |
| N#CS.[Cr+3].[NH-]CC[NH-].[NH-]CC[NH-].[NH-]CC[NH-] | 14.8% | -0.5% | 10.2% | 12.8% | -2.75% | 5.05% |

| SMILES | growth inhibition [1] | growth inhibition [2] | growth inhibition [3] | growth inhibition [4] | growth inhibition [5] | growth inhibition [6] |
| --- | --- | --- | --- | --- | --- | --- |
| CC(=O)OC1(C)CC(C)C(=O)C(C(O)CC2CC(=O)NC(=O)C2)C1 (stereo not given) | 92.8% (active) | 94.3% (active) | 93.7% (active) | 92.2% (active) | 93.3% (active) | 92.3% (active) |
| [C-]#[O+].[C-]#[O+].[C-]#[O+].[C-]#[O+].[Cr].c1ccc([PH+](c2ccccc2)c2ccccc2)cc1.c1ccc([PH+](c2ccccc2)c2ccccc2)cc1 | -4.4% | 8.05% | -8.95% | -3.35% | -5.4% | -1.55% |
| O=C1NC(=O)C2(O)NC(=O)NC2(O)N1 (stereo not given) | -27.1% | -9.5% | 3.15% | -10.8% | -22.4% | 18.1% |
| CCC(C)C1NC(=O)C2CCCN2C(=O)C(CC2CO2)OC(=O)CCNC(=O)C(C)N(C)C(=O)C(C(C)C)N(C)C1=O (stereo not given) | 55.1% | 5.15% | 41.2% | 31.6% | 36% | 28.8% |
| Nc1ccc([N+](=O)[O-])cc1[N+](=O)[O-] | -24.9% | 5.4% | -21.2% | -8.8% | 0.6% | 11% |
| Cc1ccc(S(=O)(=O)CC([Se]C#N)c2ccccc2)cc1 (stereo not given) | -21.1% | 2.2% | -15.1% | -3.9% | -6.1% | 1.45% |
| CC1(C)N=C(N)N=C(N)N1c1ccc(CCc2cccc(Cl)c2S(=O)(=O)F)c(Cl)c1 | 99.5% (active) | 99.7% (active) | 99.7% (active) | 99.3% (active) | 99% (active) | 99.5% (active) |
| CC(=O)OC1CCC2(C)C(=CCC3C2CCC2(C)C(Oc4ccccc4)CCC32)C1 (stereo not given) | -42.7% | -28.4% | -33.6% | 3.55% | -28.4% | -46.1% |
| CC1(C)CN=C(Nc2ccc(F)c(F)c2)S1 | 4.3% | 3.8% | 12.1% | 15.3% | -12.8% | -19.6% |
| CCC[CH2][Pb]([CH2]CCC)([CH2]CCC)[O]C(C)=O | 9.6% | -7.95% | 16.1% | 25.1% | 25% | 13.3% |
| CC(CN1CCCCCC1)C(C#N)(c1ccccc1)c1ccccc1 (stereo not given) | 7.4% | 13.2% | 25.4% | 49.5% | 46% | 10.3% |
| [Se]c1nc(N2CCOCC2)ncc1-c1ccccc1 | -18% | 0.5% | -17.2% | 0.5% | -3.3% | 9% |
| CCOP(=O)(OCC)C1CCC(=O)O1 (stereo not given) | -14.2% | -20.2% | -14% | 12.4% | 10.6% | 10.6% |
| c1ccc(P(CCP(CCP(c2ccccc2)c2ccccc2)c2ccccc2)CCP(c2ccccc2)c2ccccc2)cc1 (stereo not given) | -5.15% and 0.15% and 8.05% | -5.7% and 34.8% and 10.3% | -18.6% and 18.4% and -0.95% | -8.05% and -20.2% and 7.15% | 0.45% and 2.95% and 21.9% | -5.95% and 29.8% and 11.2% |
| COc1ccc(P2(=S)OC(C)(C)C(C)(C)O2)cc1 | -24.7% | -16.2% | -23.7% | -51.6% | -11.4% | -43% |
| Cc1ccc(NP(=S)(Nc2ccc(C)cc2C)Nc2ccc(C)cc2C)c(C)c1 | 18.3% | -1.6% | -3.1% | 17.9% | 2.7% | 9.55% |
| C=C1CCC2CC1C2(C)C (stereo not given) | 5.95% and 13.7% and -4.1% | 0.75% and -4.25% and -15.2% | 6.5% and -6.65% and -29.8% | 9.45% and -27% and 2.6% | 10.3% and 0.05% and -6.7% | 21.4% and 2.7% and -10.2% |

From PubChem BioAssay (NCI)
